# Assay results from publication PMC7862700, “An all-to-all approach to the identification of sequence-specific readers for epigenetic DNA modifications on cytosine”.
# Tests used:
# Assay in all cases: DAPPL (digital affinity profiling via proximity ligation, sequencing); 10 mM Tris-HCl pH 7.5, 50 mM NaCl, 1 mM DTT, 4% glycerol, room temperature, 30 min; GST-TFs on glutathione beads, 16-mer random dsDNA library, 0.1% formaldehyde crosslink after washing; high values mean tight binding
# Settings in all cases: protein: recombinant; tags: N-terminal GST; dsDNA, one strand shown
# FLI1 = molecular target: T1, FLI1 (Homo sapiens, UniProt Q01543 1-452)
# T1 sequence: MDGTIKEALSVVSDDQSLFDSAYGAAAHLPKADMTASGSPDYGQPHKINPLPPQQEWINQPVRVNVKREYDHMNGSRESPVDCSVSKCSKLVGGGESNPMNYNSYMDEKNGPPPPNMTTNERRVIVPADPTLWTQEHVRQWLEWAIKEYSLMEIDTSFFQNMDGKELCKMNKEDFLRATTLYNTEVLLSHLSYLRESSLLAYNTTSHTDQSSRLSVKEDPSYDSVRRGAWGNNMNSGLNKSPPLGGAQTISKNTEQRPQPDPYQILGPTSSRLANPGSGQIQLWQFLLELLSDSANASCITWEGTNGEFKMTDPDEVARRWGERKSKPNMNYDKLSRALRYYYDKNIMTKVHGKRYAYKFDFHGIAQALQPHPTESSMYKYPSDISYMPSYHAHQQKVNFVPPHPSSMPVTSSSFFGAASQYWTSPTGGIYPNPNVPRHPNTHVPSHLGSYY
# Procedure, shortened: (§1)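 A tag-only sample was pooled with DNA-barcoded human transcription factors that had been expressed in yeast as GST fusions and captured on glutathione beads. The pools were incubated for 30 min at room temperature with 200 nmole of a random double-stranded 16-mer DNA library in Tris/NaCl/DTT/glycerol buffer, then washed, crosslinked with 0.1% formaldehyde, proximity-ligated (BsaI/T4 ligase, 1 h, 37 °C), PCR-amplified and sequenced on an Illumina NextSeq500. Binding signal is each hexamer's read frequency for a factor divided by its frequency for the tag-only sample.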
# ELK1 = molecular target: T2, ELK1 (Homo sapiens, UniProt P19419 1-428)
# T2 sequence: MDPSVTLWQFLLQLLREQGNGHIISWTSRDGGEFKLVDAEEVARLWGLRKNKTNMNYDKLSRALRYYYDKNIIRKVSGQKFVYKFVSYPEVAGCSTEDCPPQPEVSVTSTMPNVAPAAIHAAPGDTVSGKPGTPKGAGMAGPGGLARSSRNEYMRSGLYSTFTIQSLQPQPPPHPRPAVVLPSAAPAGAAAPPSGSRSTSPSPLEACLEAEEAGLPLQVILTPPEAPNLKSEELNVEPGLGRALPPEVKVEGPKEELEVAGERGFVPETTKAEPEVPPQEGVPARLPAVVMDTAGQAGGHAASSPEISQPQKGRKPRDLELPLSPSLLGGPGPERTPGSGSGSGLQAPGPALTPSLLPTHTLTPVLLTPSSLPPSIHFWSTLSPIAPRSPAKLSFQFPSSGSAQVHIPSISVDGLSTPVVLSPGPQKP
# Procedure, shortened: as §1
# GABPA = molecular target: T3, GABPA (Homo sapiens, UniProt Q06546 1-454)
# T3 sequence: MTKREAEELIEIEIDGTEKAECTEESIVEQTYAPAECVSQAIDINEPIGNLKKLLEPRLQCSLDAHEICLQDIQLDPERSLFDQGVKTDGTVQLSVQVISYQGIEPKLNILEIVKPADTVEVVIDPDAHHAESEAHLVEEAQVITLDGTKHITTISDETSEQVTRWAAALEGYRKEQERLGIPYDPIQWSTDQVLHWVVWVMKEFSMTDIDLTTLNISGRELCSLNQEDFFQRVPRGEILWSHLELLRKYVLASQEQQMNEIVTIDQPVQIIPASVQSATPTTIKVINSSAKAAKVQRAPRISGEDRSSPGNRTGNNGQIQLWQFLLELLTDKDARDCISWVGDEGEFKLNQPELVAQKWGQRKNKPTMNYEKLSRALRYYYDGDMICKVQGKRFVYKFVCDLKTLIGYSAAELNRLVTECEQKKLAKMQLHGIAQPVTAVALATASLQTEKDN
# Procedure, shortened: as §1
# ERG = molecular target: T4, ERG (Homo sapiens, UniProt P11308 1-479)
# T4 sequence: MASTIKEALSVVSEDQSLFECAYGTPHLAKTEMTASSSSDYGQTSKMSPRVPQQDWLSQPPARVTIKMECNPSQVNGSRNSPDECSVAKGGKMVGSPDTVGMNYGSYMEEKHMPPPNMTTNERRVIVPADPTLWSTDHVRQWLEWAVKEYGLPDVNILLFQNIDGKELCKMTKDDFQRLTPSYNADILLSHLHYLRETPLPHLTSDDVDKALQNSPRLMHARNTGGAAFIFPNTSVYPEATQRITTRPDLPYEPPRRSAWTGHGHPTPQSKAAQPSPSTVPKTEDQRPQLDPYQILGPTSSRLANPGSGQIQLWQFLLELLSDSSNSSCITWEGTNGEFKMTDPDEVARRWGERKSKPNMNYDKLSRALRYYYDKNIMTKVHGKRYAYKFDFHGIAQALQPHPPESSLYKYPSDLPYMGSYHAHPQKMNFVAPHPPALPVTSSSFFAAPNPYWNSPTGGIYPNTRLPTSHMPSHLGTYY
# Procedure, shortened: as §1
# ELF1 = ELF1 (Homo sapiens, UniProt P32519 1-619)
# ELF1, sequence (P32519 whole entry): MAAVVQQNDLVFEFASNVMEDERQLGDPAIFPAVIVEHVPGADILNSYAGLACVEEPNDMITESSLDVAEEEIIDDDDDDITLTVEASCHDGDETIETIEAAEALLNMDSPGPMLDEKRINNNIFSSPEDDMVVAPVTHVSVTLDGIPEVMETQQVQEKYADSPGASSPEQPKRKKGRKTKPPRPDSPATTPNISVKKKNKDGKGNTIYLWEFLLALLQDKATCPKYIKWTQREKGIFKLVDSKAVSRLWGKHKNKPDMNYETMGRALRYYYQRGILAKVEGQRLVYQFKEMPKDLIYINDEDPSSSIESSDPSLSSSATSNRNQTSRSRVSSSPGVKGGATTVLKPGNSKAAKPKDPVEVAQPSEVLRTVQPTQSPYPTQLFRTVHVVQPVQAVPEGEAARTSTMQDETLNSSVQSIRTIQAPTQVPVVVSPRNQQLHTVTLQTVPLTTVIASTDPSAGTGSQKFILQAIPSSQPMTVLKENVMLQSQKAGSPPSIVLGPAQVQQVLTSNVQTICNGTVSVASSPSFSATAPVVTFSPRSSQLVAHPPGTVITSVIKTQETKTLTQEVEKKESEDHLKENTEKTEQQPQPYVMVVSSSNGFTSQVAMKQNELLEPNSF
# Procedure, shortened: as §1
# EHF = molecular target: T5, EHF (Homo sapiens, UniProt Q9NZC4 1-300)
# T5 sequence: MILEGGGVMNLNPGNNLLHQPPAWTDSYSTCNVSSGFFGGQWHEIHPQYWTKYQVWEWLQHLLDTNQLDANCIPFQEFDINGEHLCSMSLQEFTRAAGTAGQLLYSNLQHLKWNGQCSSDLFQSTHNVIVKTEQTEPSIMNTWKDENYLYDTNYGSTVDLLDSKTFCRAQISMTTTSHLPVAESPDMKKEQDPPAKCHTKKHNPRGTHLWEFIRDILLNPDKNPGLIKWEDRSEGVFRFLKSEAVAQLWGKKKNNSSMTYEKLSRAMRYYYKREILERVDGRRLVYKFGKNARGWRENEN
# Procedure, shortened: as §1
# SPI1 = SPI1 (Homo sapiens, UniProt P17947 1-270)
# Procedure, shortened: as §1
# SPIB = SPIB (Homo sapiens, UniProt Q01892 1-262)
# SPIB, sequence (Q01892 whole entry): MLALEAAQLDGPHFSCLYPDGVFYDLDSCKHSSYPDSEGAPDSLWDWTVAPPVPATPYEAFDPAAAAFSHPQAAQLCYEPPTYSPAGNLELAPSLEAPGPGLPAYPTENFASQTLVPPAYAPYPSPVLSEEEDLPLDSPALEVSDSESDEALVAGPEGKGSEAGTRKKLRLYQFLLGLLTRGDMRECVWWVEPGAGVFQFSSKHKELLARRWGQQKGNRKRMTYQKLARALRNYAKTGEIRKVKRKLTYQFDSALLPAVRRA
# Procedure, shortened: as §1
# ELK3 = molecular target: T6, ELK3 (Homo sapiens, UniProt P41970 1-407)
# T6 sequence: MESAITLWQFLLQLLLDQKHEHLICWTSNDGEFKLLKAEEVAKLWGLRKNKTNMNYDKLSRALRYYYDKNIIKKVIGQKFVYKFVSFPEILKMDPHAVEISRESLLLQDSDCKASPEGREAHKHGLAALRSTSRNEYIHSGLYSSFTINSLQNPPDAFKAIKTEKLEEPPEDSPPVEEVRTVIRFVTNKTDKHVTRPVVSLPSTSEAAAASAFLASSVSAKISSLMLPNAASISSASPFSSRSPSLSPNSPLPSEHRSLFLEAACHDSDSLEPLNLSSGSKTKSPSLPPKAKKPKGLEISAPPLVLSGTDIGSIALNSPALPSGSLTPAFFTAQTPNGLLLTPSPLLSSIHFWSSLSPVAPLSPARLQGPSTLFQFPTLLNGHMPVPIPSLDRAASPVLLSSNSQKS
# Procedure, shortened: as §1
Sequence,binding signal (FLI1),binding signal (ELK1),binding signal (GABPA),binding signal (ERG),binding signal (ELF1),binding signal (EHF),binding signal (SPI1),binding signal (SPIB),binding signal (ELK3)
CCTTCG,"1.31 fold enrichment (6-mer frequency, TF over GST control)","1.33 fold enrichment (6-mer frequency, TF over GST control)","1.35 fold enrichment (6-mer frequency, TF over GST control)","1.3 fold enrichment (6-mer frequency, TF over GST control)","1.33 fold enrichment (6-mer frequency, TF over GST control)","1.19 fold enrichment (6-mer frequency, TF over GST control)","1.32 fold enrichment (6-mer frequency, TF over GST control)","1.41 fold enrichment (6-mer frequency, TF over GST control)","1.65 fold enrichment (6-mer frequency, TF over GST control)"
ATATAT,"1.47 fold enrichment (6-mer frequency, TF over GST control)","1.38 fold enrichment (6-mer frequency, TF over GST control)","1.44 fold enrichment (6-mer frequency, TF over GST control)","1.38 fold enrichment (6-mer frequency, TF over GST control)","1.47 fold enrichment (6-mer frequency, TF over GST control)","1.4 fold enrichment (6-mer frequency, TF over GST control)","1.37 fold enrichment (6-mer frequency, TF over GST control)","1.42 fold enrichment (6-mer frequency, TF over GST control)","1.4 fold enrichment (6-mer frequency, TF over GST control)"
ACAGGA,"1.15 fold enrichment (6-mer frequency, TF over GST control)","1.08 fold enrichment (6-mer frequency, TF over GST control)","1.13 fold enrichment (6-mer frequency, TF over GST control)","1.22 fold enrichment (6-mer frequency, TF over GST control)","1.04 fold enrichment (6-mer frequency, TF over GST control)","1.12 fold enrichment (6-mer frequency, TF over GST control)","1.34 fold enrichment (6-mer frequency, TF over GST control)","1.22 fold enrichment (6-mer frequency, TF over GST control)","1.04 fold enrichment (6-mer frequency, TF over GST control)"
CGCACT,"1.12 fold enrichment (6-mer frequency, TF over GST control)","1.33 fold enrichment (6-mer frequency, TF over GST control)","1.28 fold enrichment (6-mer frequency, TF over GST control)","1.21 fold enrichment (6-mer frequency, TF over GST control)","1.22 fold enrichment (6-mer frequency, TF over GST control)","1.29 fold enrichment (6-mer frequency, TF over GST control)","1.41 fold enrichment (6-mer frequency, TF over GST control)","1.27 fold enrichment (6-mer frequency, TF over GST control)","1.24 fold enrichment (6-mer frequency, TF over GST control)"
ACCCCC,"1.17 fold enrichment (6-mer frequency, TF over GST control)","1.16 fold enrichment (6-mer frequency, TF over GST control)","1.21 fold enrichment (6-mer frequency, TF over GST control)","1.16 fold enrichment (6-mer frequency, TF over GST control)","1.09 fold enrichment (6-mer frequency, TF over GST control)","1.12 fold enrichment (6-mer frequency, TF over GST control)","1.14 fold enrichment (6-mer frequency, TF over GST control)","1.21 fold enrichment (6-mer frequency, TF over GST control)","1.18 fold enrichment (6-mer frequency, TF over GST control)"
CCCATG,"1.06 fold enrichment (6-mer frequency, TF over GST control)","1 fold enrichment (6-mer frequency, TF over GST control)","1.22 fold enrichment (6-mer frequency, TF over GST control)","1.19 fold enrichment (6-mer frequency, TF over GST control)","1.15 fold enrichment (6-mer frequency, TF over GST control)","1.11 fold enrichment (6-mer frequency, TF over GST control)","1.14 fold enrichment (6-mer frequency, TF over GST control)","1.15 fold enrichment (6-mer frequency, TF over GST control)","1.13 fold enrichment (6-mer frequency, TF over GST control)"
ACTTAA,"1.17 fold enrichment (6-mer frequency, TF over GST control)","1.23 fold enrichment (6-mer frequency, TF over GST control)","1.22 fold enrichment (6-mer frequency, TF over GST control)","1.11 fold enrichment (6-mer frequency, TF over GST control)","1.18 fold enrichment (6-mer frequency, TF over GST control)","1.31 fold enrichment (6-mer frequency, TF over GST control)","1.24 fold enrichment (6-mer frequency, TF over GST control)","1.18 fold enrichment (6-mer frequency, TF over GST control)","1.24 fold enrichment (6-mer frequency, TF over GST control)"
ACGTAC,"1.24 fold enrichment (6-mer frequency, TF over GST control)","1.16 fold enrichment (6-mer frequency, TF over GST control)","1.13 fold enrichment (6-mer frequency, TF over GST control)","1.08 fold enrichment (6-mer frequency, TF over GST control)","1.16 fold enrichment (6-mer frequency, TF over GST control)","1.15 fold enrichment (6-mer frequency, TF over GST control)","1.18 fold enrichment (6-mer frequency, TF over GST control)","1.11 fold enrichment (6-mer frequency, TF over GST control)","1.19 fold enrichment (6-mer frequency, TF over GST control)"
